Read-out in test [1]: Interleukin-1 alpha (IL1a), IL1A (gene 3552)
Put plainly: BSK_LPS_IL1a: BioMAP Diversity Plus: LPS Assay for Interleukin-1 alpha (IL1a) Biomarker Activity (AID 2283080). The conditions noted are these: primary human HUVEC with PBMC; actives raise or lower the signal. The gist of the method: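 ELISA read-out of IL-1 alpha from a human primary vascular co-culture (endothelium plus PBMC) under LPS, sampled 24 hours post-dosing. Activity was fitted in both directions relative to DMSO controls.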

Read-out in test [2]: Monocyte Chemoattractant Protein-1 (MCP1), CCL2 (gene 6347)
Put plainly: BSK_LPS_MCP1: BioMAP Diversity Plus: LPS Assay for Monocyte Chemoattractant Protein-1 (MCP1) Biomarker Activity (AID 2283081).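 As to AC50: secreted MCP-1 protein quantified by ELISA in culture supernatant.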 The conditions noted are these: primary human HUVEC with PBMC; actives raise or lower the signal. In a few lines:
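Human endothelial–PBMC co-cultures were dosed with chemical, then LPS-driven MCP-1 levels were quantified by ELISA at 24 h. Activity in either direction was fitted versus DMSO negative control.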

Test [3] in a line: BSK_LPS_PGE2: BioMAP Diversity Plus: LPS Assay for Prostaglandin E2 (PGE2) Biomarker Activity (AID 2283082). The conditions noted are these: primary human HUVEC with PBMC; actives raise or lower the signal. The gist of the method: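 LPS-activated HUVEC/PBMC co-culture; cmpd dosed, 24 h; PGE2 by ELISA; bidirectional fit vs DMSO; SRB (0.1%, TCA-fixed, 560 nm) in parallel plates for overt cytotox.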

Read-out in test [4]: Macrophage colony-stimulating factor (MCSF), CSF1 (gene 1435)
Put plainly: BSK_LPS_MCSF: BioMAP Diversity Plus: LPS Assay for Macrophage colony-stimulating factor (MCSF) Biomarker Activity (AID 2283083). The conditions noted are these: primary human HUVEC with PBMC; actives raise or lower the signal. In a few lines: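 ELISA readout of M-CSF after 24 h compound exposure in a human endothelial/PBMC co-culture. Activity, in either direction, is fitted relative to DMSO vehicle.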

Read-out in test [5]: Tissue Factor, F3 (gene 2152)
Put plainly: BSK_LPS_TissueFactor: BioMAP Diversity Plus: LPS Assay for Tissue Factor Biomarker Activity (AID 2283084). The conditions noted are these: primary human HUVEC with PBMC; actives raise or lower the signal. In a few lines: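 ELISA signal for cell-surface Tissue Factor (CD142) was read 24 h after compound dosing of an LPS-stimulated human endothelial–PBMC primary co-culture. Gain or loss of signal was scored relative to DMSO.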

Read-out in test [6]: Tumor necrosis factor (Homo sapiens) (UniProt P01375)
The test can be described thus: BSK_LPS_TNFa: BioMAP Diversity Plus: LPS Assay for Tumour Necrosis Factor alpha (TNFa) Biomarker Activity (AID 2283085). The conditions noted are these: primary human HUVEC with PBMC; actives raise or lower the signal. In a few lines:
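Read-out is ELISA of TNFa in primary human endothelial cell–PBMC co-cultures at 24 h after compound. Activity in either direction was fitted against DMSO.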

Read-out in test [7]: Vascular cell adhesion molecule 1 (VCAM1), VCAM1 (gene 7412)
Put plainly: BSK_LPS_VCAM1: BioMAP Diversity Plus: LPS Assay for Vascular cell adhesion molecule 1 (VCAM1) Biomarker Activity (AID 2283086). The conditions noted are these: primary human HUVEC with PBMC; actives raise or lower the signal. In a few lines: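 HUVEC + PBMC co-culture, LPS system; compound 24 h; VCAM-1 by ELISA; bidirectional fit vs DMSO control; parallel SRB (0.1%, TCA-fixed, 560 nm) for cytotoxicity.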

Read-out in test [8]: CD38, CD38 (gene 952)
Put plainly: BSK_SAg_CD38: BioMAP Diversity Plus: SAg Assay for CD38 Biomarker Activity (AID 2283087). The conditions noted are these: primary human HUVEC with PBMC; actives raise or lower the signal. The gist of the method:
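Human HUVEC plus PBMC co-culture stimulated with superantigen; CD38 measured by ELISA 24 h after chemical dosing. Fluorescence read-out, bidirectional fit against DMSO; cytotoxicity tracked in parallel by SRB and Alamar Blue.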

Read-out in test [9]: CD40, CD40 (gene 958)
The test can be described thus: BSK_SAg_CD40: BioMAP Diversity Plus: SAg Assay for CD40 Biomarker Activity (AID 2283088). The conditions noted are these: primary human HUVEC with PBMC; actives raise or lower the signal. In a few lines: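 Compounds were dosed onto a human primary endothelial–PBMC co-culture, and after 24 h CD40 was quantified by ELISA using a fluorescence signal. Activity in either direction was fitted relative to DMSO.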

Read-out in test [10]: CD69, CD69 (gene 969)
Put plainly: BSK_SAg_CD69: BioMAP Diversity Plus: SAg Assay for CD69 Biomarker Activity (AID 2283089).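 As to AC50: cell surface CD69 protein quantified by ELISA with fluorescence detection.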 The conditions noted are these: primary human HUVEC with PBMC; actives raise or lower the signal. In a few lines: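 Primary human vascular co-culture (umbilical vein endothelium with peripheral blood mononuclear cells) exposed to test chemical for 24 h. CD69 levels quantified by fluorescence ELISA; DMSO served as negative control for bidirectional fitting.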

Read-out in test [11]: Monocyte Chemoattractant Protein-1 (MCP1), CCL2 (gene 6347)
Put plainly: BSK_SAg_MCP1: BioMAP Diversity Plus: SAg Assay for Monocyte Chemoattractant Protein-1 (MCP1) Biomarker Activity (AID 2283090). The conditions noted are these: primary human HUVEC with PBMC; actives raise or lower the signal. The gist of the method:
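MCP-1 levels in the endothelial–PBMC SAg co-culture were quantified by ELISA at 24 h post-dosing; both increases and decreases versus DMSO scored. Cytotoxicity monitored by SRB total protein in parallel cultures.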

Read-out in test [12]: E-selectin (Homo sapiens) (UniProt P16581)
The test can be described thus: BSK_SAg_Eselectin: BioMAP Diversity Plus: SAg Assay for Eselectin Biomarker Activity (AID 2283091). The conditions noted are these: primary human HUVEC with PBMC; actives raise or lower the signal. The gist of the method: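 Co-culture: HUVEC + PBMC. Dose compound; 24 h. ELISA for E-selectin. Bidirectional fit vs DMSO.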

Read-out in test [13]: Monokine induced gamma interferon (MIG), CXCL9 (gene 4283)
Put plainly: BSK_SAg_MIG: BioMAP Diversity Plus: SAg Assay for Monokine induced gamma interferon (MIG) Biomarker Activity (AID 2283092). The conditions noted are these: primary human HUVEC with PBMC; actives raise or lower the signal. The gist of the method:
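Endothelial cells and PBMC were co-cultured, exposed to test chemicals, and sampled 24 h later. MIG was measured by ELISA, and responses were fitted in both directions relative to DMSO.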

The nature of test [14]: BSK_SAg_PBMCCytotoxicity: PBMC Cytotoxicity Assessment in the BioMAP Diversity Plus: SAg Assay (AID 2283093).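 Also: PBMC viability measured as Alamar Blue reduction fluorescence at 546/580 nm; fitted both ways against DMSO so a hit may be loss or gain of signal.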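 As to AC50: PBMC superantigen activated with SEB plus TSST-1 one hour after compound addition.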 The conditions noted are these: primary human HUVEC with PBMC. The gist of the method:
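HUVEC/PBMC co-culture; PBMC exposed to chemical 1 h before SEB and TSST-1 activation (20 ng/mL each), incubated 90 h, then Alamar Blue 6 h, fluorescence 546/580 nm. Bidirectional fit versus DMSO baseline.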

Read-out in test [15]: Interleukin-8 (IL8), CXCL8 (gene 3576)
The test can be described thus: BSK_SAg_IL8: BioMAP Diversity Plus: SAg Assay for Interleukin-8 (IL8) Biomarker Activity (AID 2283094). The conditions noted are these: primary human HUVEC with PBMC; actives raise or lower the signal. The gist of the method:
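ELISA read-out of IL-8 in a primary human vascular co-culture (umbilical vein endothelium plus PBMC), taken 24 h after compound addition. Values derive from bidirectional fits against DMSO negative controls.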

A short description of test [16]: BSK_SAg_Proliferation: Cell Proliferation Assessment in the BioMAP Diversity Plus: SAg Assay (AID 2283095).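 Also: relative cell number as total protein by SRB absorbance in sub-confluent culture.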 The conditions noted are these: primary human HUVEC with PBMC. In a few lines: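 Cells (endothelium plus PBMC, human primary) were dosed with chemical, cultured 96 h, fixed in 10% TCA and stained with 0.1% SRB. Absorbance at 560 nm gave relative protein, fitted bidirectionally relative to DMSO.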

Test [17] can be described thus: BSK_SAg_SRB: Viability Assessment in the BioMAP Diversity Plus: SAg Assay (AID 2283096).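 Also: cells read one day after compound addition; hits may be either gain or loss of signal compared with DMSO.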 The conditions noted are these: primary human HUVEC with PBMC. In a few lines:
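Human umbilical vein endothelial cells co-cultured with PBMC, read 24 h after compound dosing. Total protein measured by sulforhodamine B staining (0.1% SRB after 10% TCA fixation, absorbance 560 nm); bidirectional fit versus DMSO baseline.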

Several values for one entry are separate records, joined by “and”; a condition that tells them apart may be missing. Equal entries are not always repeated. Where a structure was tested more than once in an assay, its records may differ in their call. Activity calls are given as the source filed them. The calls were made as follows: active = hit-call score of the fitted dose curve at least 0.9, where 1 is the maximum; inactive = score below 0.9.

Sequence of Tumor necrosis factor (Homo sapiens) (P01375 whole entry, looked up): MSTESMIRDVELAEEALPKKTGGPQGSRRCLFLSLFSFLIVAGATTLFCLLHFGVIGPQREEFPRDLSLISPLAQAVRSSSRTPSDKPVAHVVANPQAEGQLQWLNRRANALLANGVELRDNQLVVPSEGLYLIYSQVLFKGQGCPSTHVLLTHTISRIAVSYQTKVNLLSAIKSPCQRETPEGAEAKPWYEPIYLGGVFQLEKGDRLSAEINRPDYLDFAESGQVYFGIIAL
Sequence of E-selectin (Homo sapiens) (P16581 whole entry, looked up): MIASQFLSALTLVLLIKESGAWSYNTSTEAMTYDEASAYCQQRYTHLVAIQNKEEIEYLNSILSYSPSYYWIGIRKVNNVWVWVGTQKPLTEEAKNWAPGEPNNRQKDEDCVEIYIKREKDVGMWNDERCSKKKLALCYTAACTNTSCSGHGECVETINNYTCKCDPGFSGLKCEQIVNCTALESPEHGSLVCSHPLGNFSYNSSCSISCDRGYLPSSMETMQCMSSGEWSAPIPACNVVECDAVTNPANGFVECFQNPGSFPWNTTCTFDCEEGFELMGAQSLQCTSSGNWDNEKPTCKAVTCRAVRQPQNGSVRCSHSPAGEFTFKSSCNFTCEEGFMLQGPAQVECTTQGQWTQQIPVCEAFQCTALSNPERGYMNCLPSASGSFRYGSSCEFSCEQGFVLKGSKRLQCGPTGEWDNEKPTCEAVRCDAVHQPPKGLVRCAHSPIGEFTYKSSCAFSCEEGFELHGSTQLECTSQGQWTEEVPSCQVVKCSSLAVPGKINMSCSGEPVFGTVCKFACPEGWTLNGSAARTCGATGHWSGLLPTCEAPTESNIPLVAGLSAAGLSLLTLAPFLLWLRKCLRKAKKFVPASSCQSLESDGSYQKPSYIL

For the compound `OCCCC(F)(F)C(F)(F)C(F)(F)C(F)(F)C(F)(F)C(F)(F)C(F)(F)F`, the AC50 in test [1] is 46 µM (active); in [2], 44.7 µM (active) and 44.2 µM (active); in [4] it was 46 µM (active) and 47.8 µM (active); in test [5], 49.9 µM (active) and 45.5 µM (active); in test [6] it was 48 µM (active) and 25.8 µM (active); in [7], 51.4 µM (active) and 43.6 µM (active). The AC50 in test [8] was 47.1 µM (active) and 49.3 µM (active); in test [9] it was 48 µM (active) and 50.1 µM (active); in test [10], 42.4 µM (active) and 41.7 µM (active); in [11], 43.2 µM (active) and 46.3 µM (active); in test [12], 44.2 µM (active) and 38.8 µM (active); in test [13], 54 µM (active) and 50.8 µM (active). Also, the AC50 is 14.4 µM (active) and 14.8 µM (active) in test [14]; 23.3 µM (active) and 50.1 µM (active) in test [15]; 16.8 µM (active) and 16.3 µM (active) in [16]; 51.4 µM (active) and 44.9 µM (active) in test [17]. In addition, the outcome in [1] and in [3] was inactive.
As for `FC(F)(F)C(F)(F)C(F)(F)C(F)(F)C(F)(F)C(F)(F)CC1CO1` (configuration not stated), the result in [1], in [2], in test [3], in test [4], in [5] and in [6] was inactive. Besides, the outcome in [7], in test [8], in test [9], in [10], in [11] and in test [12] was inactive. Moreover, the result in test [13], in test [14], in test [15], in test [16] and in test [17] was inactive.
Regarding `O=C(O)C=C(C(F)(F)F)C(F)(F)F`, the result in test [1], in test [2], in test [3], in [4], in test [5] and in test [6] was inactive. Also, the result in [8], in test [9], in test [11], in test [13], in [14] and in [17] was inactive. Also, the AC50 in test [4] was 8.27 µM (active); in test [7] it was 10.5 µM (active) and 10.2 µM (active); in test [9], 40.3 µM (active); in [10] it was 22.8 µM (active) and 30 µM (active); in [11], 18.8 µM (active); in [12] it was 26.8 µM (active) and 22.9 µM (active). For the same compound, the AC50 in test [15] was 30 µM (active) and 20 µM (active); in [16], 43 µM (active) and 27.2 µM (active).
As to `NC(=O)C(F)(F)C(F)(F)C(F)(F)C(F)(F)F`, the outcome in test [1], in test [2], in [3], in [4], in test [5] and in test [6] was inactive. The result in [7], in test [8], in [9], in test [10], in test [11] and in [12] was inactive. For the same compound, the outcome in test [13], in [14], in test [15], in test [16] and in [17] was inactive. Moreover, the AC50 in test [16] is 30 µM (active).
As to `CCCCCCC(C)OC(=O)CCCCC(=O)OC(C)CCCCCC` (configuration not stated), the result in test [1], in test [2], in test [3], in test [4], in test [5] and in test [7] was inactive. For the same compound, the outcome in test [8], in test [9], in [10], in test [11], in [12] and in [13] was inactive. The outcome in test [14], in test [15], in [16] and in [17] was inactive. Also, in [6], the AC50 was 25.3 µM (active).
Turning to `O=C(Cl)C(F)(F)C(F)(F)C(F)(F)C(F)(F)C(F)(F)C(F)(F)C(F)(F)C(F)(F)F`, the result in [1], in test [3], in test [4], in test [5], in test [8] and in test [9] was inactive. In addition, the result in test [11], in [12], in test [13], in test [14], in [15] and in test [16] was inactive. The AC50 in test [2] was 45.7 µM (active) and 47.4 µM (active) and 54.8 µM (active); in [5], 39.5 µM (active) and 30 µM (active); in test [6], 54.8 µM (active) and 48.8 µM (active) and 47.2 µM (active); in test [7], 30 µM (active) and 40.7 µM (active) and 45.5 µM (active); in test [8], 39.6 µM (active) and 30 µM (active); in [9] it was 30 µM (active) and 48.9 µM (active). Besides, the AC50 is 24.5 µM (active) and 30 µM (active) and 43.1 µM (active) in [10]; 44.8 µM (active) and 43.8 µM (active) in test [11]; 42.7 µM (active) in test [15]; 42.7 µM (active) and 42.8 µM (active) and 30 µM (active) in test [17].

These data come from PubChem BioAssay (EPA / NIEHS).
